Shown are actives, neighbours in structure and some others; about 2.5% of the full set was active somewhere.
L3MBTL1 inh = qHTS Assay for the Inhibitors of L3MBTL1; Potency, µM (doses to about 57.1 µM), most hits filed as inhibitors; Lethal(3)malignant brain tumor-like protein 1 (Homo sapiens), Q9Y468; 230,000 compounds, 0.66% hits; AID 485360, 2010; AlphaScreen L3MBTL1–H3K9me1 peptide binding; further: nearly all actives have a fitted effect of over 60% in size
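Read-out is AlphaScreen signal from streptavidin donor and nickel chelate acceptor beads (10 ug/mL final each) bridging L3MBTL1 (50 nM) and biotinylated K9-monomethylated H3(1-15) peptide (75 nM), after 30 min compound exposure at room temperature.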
Pol kappa inh-1 = qHTS for Inhibitors of Polymerase Kappa | DNA polymerase kappa (Homo sapiens), Q9UBT6 | purified Pol kappa, fluorescent DNA synthesis assay, 10 min | Potency, µM (doses to about 107 µM), usual class: inhibitors | 400,000 compounds, 0.53% hits | AID 588579, 2011
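Kinetic fluorescence readout at 0 and 10 min followed reaction start with substrate at 50 nM final. Beforehand, enzyme (10 nM Pol kappa) stood 15 min with compound at room temperature; buffer-only wells were negative controls.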
Pol eta inh-1 = qHTS for Inhibitors of Polymerase Eta | recombinant Pol eta, fluorescent DNA replication assay | Potency, µM (top dose mostly 114 µM), actives largely listed as inhibitors | 390,000 compounds, 1.2% hits
Target sequence (Q9Y253 whole entry, looked up): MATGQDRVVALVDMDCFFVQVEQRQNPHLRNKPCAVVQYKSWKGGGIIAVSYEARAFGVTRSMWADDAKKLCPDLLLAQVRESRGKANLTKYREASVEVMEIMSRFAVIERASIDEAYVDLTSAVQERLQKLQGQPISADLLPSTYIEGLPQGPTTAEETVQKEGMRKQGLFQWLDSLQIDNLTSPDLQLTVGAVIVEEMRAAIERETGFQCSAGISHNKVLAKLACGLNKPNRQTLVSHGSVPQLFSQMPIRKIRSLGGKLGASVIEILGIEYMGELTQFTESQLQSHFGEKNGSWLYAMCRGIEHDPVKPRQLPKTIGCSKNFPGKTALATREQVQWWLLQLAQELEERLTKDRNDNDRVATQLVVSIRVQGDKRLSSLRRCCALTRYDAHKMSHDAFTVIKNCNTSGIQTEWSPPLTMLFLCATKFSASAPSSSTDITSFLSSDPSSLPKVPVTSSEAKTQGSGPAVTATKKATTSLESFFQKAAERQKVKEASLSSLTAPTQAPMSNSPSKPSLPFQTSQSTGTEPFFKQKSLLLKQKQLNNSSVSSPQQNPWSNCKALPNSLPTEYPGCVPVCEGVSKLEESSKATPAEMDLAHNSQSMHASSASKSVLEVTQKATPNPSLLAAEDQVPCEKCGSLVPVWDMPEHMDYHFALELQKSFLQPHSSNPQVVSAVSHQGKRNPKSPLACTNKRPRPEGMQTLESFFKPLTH
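Pol eta (10 nM) was preincubated with compounds for 15 min at room temperature, after which fluorescent replication substrate (50 nM final) was added to start the reaction. Fluorescence was read kinetically at 0 and 10 min.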
POLB inh = qHTS Assay for Inhibitors of DNA Polymerase Beta; 340,000 compounds, 1.3% hits; Pol beta primer extension/strand displacement, fluorescence kinetic; AID 485314, 2010; Potency, µM (series often up to 114 µM), actives largely listed as inhibitors
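Enzyme-only controls used 10 nM Pol beta; buffer lacking enzyme served as negative control. Compound preincubated 15 min, then 50 nM substrate added; 0 and 10 min reads at room temperature.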
Pol iota inh = qHTS for Inhibitors of Polymerase Iota. 390,000 compounds, 1% hits. AID 588590, 2011. DNA polymerase iota (Homo sapiens), Q9UNA4. Pol iota fluorescent replication assay, 10 min. Potency, µM (titrated, usually from 115 µM), hits mostly inhibitors
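Fluorescent replication assay read twice, at 0 min and 10 min after adding 50 nM (final) substrate. Enzyme (10 nM) and compounds were first incubated 15 min at room temperature; enzyme-free buffer wells were negative controls.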
APEX1 inh = qHTS Assay for Inhibitors of the Human Apurinic/apyrimidinic Endonuclease 1 (APE1) | DNA repair nuclease/redox regulator APEX1 (Homo sapiens), P27695 | recombinant APE1, TAMRA/BHQ-2 abasic DNA cleavage fluorescence | Potency, µM (highest dose often 65.8 µM), most hits filed as inhibitors | 350,000 compounds, 0.35% hits; further: nearly all actives have a fitted effect of over 55% in size
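Measures dequenching upon AP-site incision of a 5'-TAMRA/3'-BHQ-2 THF-containing duplex, 50 nM; human APE1 0.75 nM after 15 min room-temperature exposure to compound; kinetic three-point read at one-minute spacing.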
GALK confirm = Confirmation Assay for Inhibitors of Human Galactokinase (GALK); shares compounds with Pol eta inh-1; purified GALK, Kinase-Glo ATP depletion luminescence; Potency, µM (top dose mostly 115 µM), most hits filed as inhibitors; 150 compounds, 70% hits
Redox cycling = Confirmatory Assay for Inhibitors of Human Galactokinase (GALK): Phenol-HRP redox assay counterscreen; shares compounds with Pol eta inh-1; Potency, µM (titrated, usually from 115 µM), usual class: inhibitors; AID 2035, 2009; Phenol red-HRP H2O2 redox cycling, absorbance 600 nm; 150 compounds, 40% hits
HEK293 tox = Secondary Assay for Inhibitors of Human Galactokinase (GALK): HEK-293 Cell Viability Assay; shares compounds with Pol eta inh-1; HEK-293 viability, ATP luminescence (CellTiter-Glo), 24/48 h; Potency, µM (top dose mostly 46.1 µM), hits mostly inhibitors; 170 compounds, 10% hits
Pol kappa inh-2 = qHTS for Inhibitors of Polymerase Kappa: Confirmatory Assay for Cherry-picked Compounds; shares compounds with Pol eta inh-1; purified Pol-kappa, fluorescent strand-displacement substrate; Potency, µM, hits mostly inhibitors; 920 compounds, 76% hits; AID 720501, 2013
Pol eta inh-2 = qHTS for Inhibitors of Polymerase Eta: Confirmatory Assay for Cherry-picked Compounds; Potency, µM, hits mostly inhibitors; shares compounds with Pol eta inh-1; 2,600 compounds, 64% hits; Pol eta primer extension, TAMRA/BHQ fluorescence, 10 min; AID 720502, 2013
Hits are given with their value; i = inactive; ? = inconclusive; nt = not tested or not shown; [ ] = remark or other dose. The call rests on the fitted dose curve; in most records, active means well fitted curve in the direction sought with a large enough effect; inconclusive means small, poorly fitted or top-dose-only effect, or another doubt; inactive means no such curve, though single readings can be large; an effect the other way counts as inactive or inconclusive.

SMILES	L3MBTL1 inh	Pol kappa inh-1	Pol eta inh-1	POLB inh	Pol iota inh	APEX1 inh	Pol eta inh-2	others
CC#CCCCC(=O)Nc1cccc(C(=O)O)c1	i	?	14µM	i	?	i	?
CCOc1cc(/C=C2\C(=O)ON=C2c2ccccc2)cc(Br)c1O	nt	i	?	i	?	i	nt	GALK confirm=?;Redox cycling=i;HEK293 tox=i
CCCCN(C(=O)CSCC(=O)Nc1cccc(C)c1)c1c(N)n(Cc2ccccc2)c(=O)[nH]c1=O	i	i	i	nt	i	i	nt
C#Cc1ccc([C@@H]2C=C(C(=O)O)O[C@H](OCC)[C@H]2CCCO)cc1	nt	50µM	7.9µM	nt	?	nt	30	Pol kappa inh-2=4.7
Cc1cc(C)cc(NC(=O)C2CCN(S(=O)(=O)c3ccc4c(c3)NC(=O)C(C)S4)CC2)c1 (stereo not drawn)	nt	i	i	i	i	i	nt
CN(c1ccccc1C(=O)O)S(=O)(=O)c1ccc2c3c(cccc13)C(=O)N2	?	79µM	13µM	13µM	?	?	?
CCC(Cl)CC(Cl)C(Cl)C(Cl)C(Cl)C(C)Cl (stereo not drawn)	nt	nt	nt	nt	nt	i	nt
Cc1nn(CC(=O)Nc2ccc(Cl)cc2Cl)c(=O)c2ccccc12	i	i	i	i	i	i	nt
CCOC(=O)c1c(C)[nH]c(C(=O)N(C)Cc2cccc(OC)c2OC)c1C	nt	i	i	i	i	i	nt
CC(=O)Nc1ccc(OCc2cccc(-c3nc4ccccc4c(=O)n3Cc3ccco3)c2)cc1	nt	nt	nt	nt	nt	nt	?
O=C(NCCc1ccccc1)c1ccc2c(=O)[nH]c3c(C(=O)NCC4CCCO4)sc(=S)n3c2c1 (stereo not drawn)	nt	?	i	i	?	i	nt	GALK confirm=37.5µM;Redox cycling=i;HEK293 tox=i
O=C(CSc1nc2ccc(S(=O)(=O)N3CCOCC3)cc2[nH]1)N1CCOCC1	nt	i	i	i	i	i	?	Pol kappa inh-2=30
Cc1ccccc1Cn1c(COc2ccc(Cl)cc2)nc2ccccc21	nt	i	nt	i	i	nt	nt
COc1cc(/C=C/c2[nH]c(=O)[nH]c(=O)c2[N+](=O)[O-])cc([N+](=O)[O-])c1O	nt	i	22µM	?	?	i	60	Pol kappa inh-2=?
CCOC(=O)C1(C)NC(c2cccc(C)c2)C2C(=O)N(c3ccccc3)C(=O)C21 (stereo not drawn)	i	i	i	i	?	i	nt
Cc1ccc(-c2nc3ncccc3o2)cc1NC(=O)COc1ccc(C(C)C)cc1	nt	i	i	?	i	nt	nt
COc1cc2c(cc1[N+](=O)[O-])-c1ccc([N+](=O)[O-])cc1C2=NNC(N)=S	nt	nt	10µM	nt	nt	nt	nt	Pol kappa inh-2=67
COc1cc(/C=C2\C(=O)ON=C2c2ccccc2)cc(Br)c1O	nt	i	44.7µM	i	?	i	nt	GALK confirm=37.5µM;Redox cycling=i;HEK293 tox=i
C=C[C@@H]1c2ccccc2N(S(=O)(=O)c2ccc(C)cc2)[C@H](c2ccc(C(=O)OC)cc2)C1(C#N)C#N	i	i	i	nt	i	i	nt
O=c1[nH]c(/C=C/c2ccc(Cl)cc2Cl)c([N+](=O)[O-])c(=O)[nH]1	i	i	20µM	32µM	50µM	i	76
CCOc1ccc(N(C)C(=O)CCc2nnc3ccc(N4CCOCC4)nn23)cc1	nt	i	i	i	i	i	nt
Cc1cc(OCC(=O)Nc2ccc(CN3CCOCC3)cc2)c2c(C)c(C)c(=O)oc2c1	nt	i	i	i	i	i	nt
Cc1cc(O)c(CN(C)C)c2c1C(=O)/C(=C/c1ccco1)O2	nt	i	11µM	i	?	i	54	Pol kappa inh-2=34
COCCNc1cc(N2CCN(C3CCCCC3)CC2)c2noc3c2c1C(=O)c1ccccc1-3	nt	i	i	i	i	nt	nt
CCCC[n+]1ccn(-c2nc3ccccc3nc2[N-]S(=O)(=O)c2ccccc2)c1	nt	i	i	i	?	i	nt
SMILES	L3MBTL1 inh	Pol kappa inh-1	Pol eta inh-1	POLB inh	Pol iota inh	APEX1 inh	Pol eta inh-2	others
Clc1ccc(OCc2nc(-c3ccccn3)no2)c(Br)c1	i	i	i	i	i	i	nt
CC(=O)NCc1ccc(C(=O)COC(=O)COc2ccccc2)s1	i	?	22µM	nt	45µM	i	76
Cc1cccc(-n2c3nc(=O)[nH]c(=O)c-3cc3cc([N+](=O)[O-])ccc32)c1	i	i	20µM	i	?	i	47.8
CC(=O)NS(=O)(=O)c1ccc(NC(=O)/C=C/c2ccc(C)o2)cc1	?	?	22.4µM	i	?	?	42.6
O=C(C[n+]1cccc2cc(Cl)ccc21)c1ccc(I)cc1	nt	i	nt	nt	i	nt	nt
COc1cccc(C(=O)NC2C(=O)N3C(C(=O)O)=C(COC(C)=O)CSC23)c1 (stereo not drawn)	?	?	50µM	nt	?	i	76
Cc1c(C(=O)Nc2ccc(S(=O)(=O)Nc3ncccn3)cc2)oc2ccccc12	i	?	28µM	nt	?	i	43
CCOC(=O)CC1(NC(=O)C2CCC(=O)N(Cc3ccccc3F)C2)CCCCC1 (stereo not drawn)	nt	i	i	?	i	i	nt
COc1cc(NC(=O)c2cc3ccccc3cc2O)c(OC)cc1Cl	nt	i	i	i	i	i	nt
O=c1[nH]c(/C=C/c2cccc([N+](=O)[O-])c2)c([N+](=O)[O-])c(=O)[nH]1	i	i	25µM	i	?	i	nt	GALK confirm=38µM;Redox cycling=i;HEK293 tox=i
CCOC(=O)c1c2c(n(Cc3ccccc3)c1C)C(=O)C(=O)c1ccccc1-2	nt	i	8.9µM	nt	40µM	nt	85
CCOC(=O)c1c(C)oc(=O)c(CC)c1O	nt	nt	i	nt	nt	nt	nt

Screens: PubChem, National Center for Advancing Translational Sciences (NCATS)
